Source: the supplement of paper PMC10338343
± gives the standard deviation.

system: MILI (PIWIL2) piRISC loaded with L1MC piRNA (26 nt); experiment: pre-steady-state target cleavage rate (min^-1); guide: L1MC piRNA 5'p-UAACUAAAUACUAUGCAAGCUGUAGG; MIWI and MILI are mouse PIWI proteins and EfPiwi is from a freshwater sponge; tags in brackets are library labels; higher = faster piRNA-guided slicing of the target; conditions: auxiliary factor: 500 nM mouse GTSF1
Protocol: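 Cleave-'n-Seq: a library of target RNAs (target site embedded in constant flanks, ACAGCATTCCGCGTTAGTGATATCCG... 5' flank; DNA-blocked outside the site) at 0.1 nM was incubated with 1 nM active mouse MILI or MIWI piRISC (synthetic 5'-monophosphorylated piRNA guide) with or without 500 nM mouse GTSF1 at 33 °C for 1 min to 16 h. Uncleaved targets were sequenced and normalised to non-target controls, and the pooled three trials were fitted to a burst-and-steady-state model to give the pre-steady-state cleavage rate (min^-1; k3 is constrained to at most 1e-4). Sequence is the target site only; target names encode pairing extent (gX:gY) and contiguous / 1-mismatch / 2-mismatch / bulge geometry. Fits with R² ≤ 0 are excluded.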

Sequence | pre-steady-state target cleavage rate
UCCUGGAACAGCUAGCAUAGUAUUUAGUAA | 0.275 ± 0.03
UCCUGGAACAGCGUGCAUAGUAUUUAGUUA | 0.282 ± 0.017
UCCUGGUACAGCUUGCAUAGUAAUUAGAAA | 0.0664 ± 0.018
UCCUGGAUGUCGUUGCAUACUAUUUAGUUA | 0.0161 ± 0.0052
UCCUGGAUCAGCUUGCAAAGUAUUUACUUA | 0.0828 ± 0.013
UCCUGGAUCAGCUUGCAAAGUAAUUAGUUA | 0.0974 ± 0.011
UCCUGGAUGUCCUUGCAUAGUAUUUUCUUA | 0.0376 ± 0.011
UCCUGCUACAGCUAGCAUAGUAUUUAGUAA | 0.212 ± 0.019
UCCUCCUUGAGCUUGCAUAGUAUUUUCAAA | 0.0637 ± 0.016
UCCUGGAUCAGCUUGCUUAGUAUUUAGUAA | 0.218 ± 0.012
UCCUGGAACUGCUUGCAUAGUAUUUUGUUA | 0.101 ± 0.017
UCCUGGAUCAGCUUCCAUAGUAUUUAGUUA | 0.0318 ± 0.0085
UCCUGCAACAGCUAGCAUAGUAUUUAGUUA | 0.289 ± 0.02
UCCUGGAUCUGCUUGCAUACUAUUUAGUUA | 0.055 ± 0.0088
UCCUCCUACAGACUUGCAUAGUAUUUAGUUA | 0.253 ± 0.02
UCCUGGAUCAGCUUGCAAUGUAUUUAGUAA | 0.0826 ± 0.014
UCCUGGAUGUGCUUGCAUAGUGAUUUAGUUA | 0.00833 ± 0.0042
UCCUGGAACAGCUUGCAUAGUAUUUAAUUA | 0.102 ± 0.021
UCCUCCAACAGCUUGCAUAGAAUUUAGUUA | 0.07 ± 0.014
UCCUCCUACAGCUUGCUUAGUAUUUACAAA | 0.0922 ± 0.021
UCCUGGAUGUCGAAGCAUAGUAUUUUGUUA | 0.0221 ± 0.0061
UCCUGGUACUGCUUGCUUAGUAUUUAGUUA | 0.197 ± 0.015
UCCUGGAUCAGCUUGCAUUGAAUUUAGUUA | 0.0248 ± 0.0084
UCCUGGAUGAGCCUGCAUAGUAUUUAGUUA | 0.157 ± 0.019
UCCUGGUACUCCUUGCAUAGUAUUUACAAA | 0.0123 ± 0.006

same assay, conditions: auxiliary factor: none (no GTSF1)

Sequence | pre-steady-state target cleavage rate
UCCUGGAACAGCUAGCAUAGUAUUUAGUAA | 0.00673 ± 0.0025
UCCUGGAACAGCGUGCAUAGUAUUUAGUUA | 0.00797 ± 0.0029
UCCUGGAUGUCGUUGCAUACUAUUUAGUUA | 0.00383 ± 0.002
UCCUGGAUCAGCUUGCAAAGUAUUUACUUA | 0.00392 ± 0.0024
UCCUGGAUCAGCUUGCAAAGUAAUUAGUUA | 0.00502 ± 0.0023
UCCUGGAUCAGCUUGCUUAGUAUUUAGUAA | 0.00347 ± 0.0021
UCCUGCAACAGCUAGCAUAGUAUUUAGUUA | 0.0104 ± 0.0028
UCCUGGAUGUCGAUGCAUACUAUUUUGUUA | < 0.0001
UCCUGGAUCUGCUUGCAUACUAUUUAGUUA | 0.0043 ± 0.0023
UCCUCCUACAGACUUGCAUAGUAUUUAGUUA | 0.00669 ± 0.0021
UCCUGGAUCAGCUUGCAAUGUAUUUAGUAA | 0.00611 ± 0.0022
UCCUGGAUGUGCUUGCAUAGUGAUUUAGUUA | 0.007 ± 0.0031
UCCUGGAUGUCGAAGCAUAGUAUUUUGUUA | 0.00241 ± 0.0023
UCCUGGUACUGCUUGCUUAGUAUUUAGUUA | 0.0115 ± 0.0025
UCCUGGAUGAGCCUGCAUAGUAUUUAGUUA | 0.00748 ± 0.0033
